Data published in PubChem BioAssay (NCATS).
Calls of active or inactive are those of the source. Calls come from the whole dose curve; as a rule, active = well fitted activation curve with a large enough effect; inconclusive = small, poorly fitted or top-dose-only effect; inactive = flat fitted curve, though single readings scatter.

test: Cellular Toxicity (caspase-3) SK-N-SH (AID 661); settings: SK-N-SH caspase-3 activation, qHTS, DMSO as zero, staurosporine as full; series mostly up to 91.7 µM; caspase-3 activation: at the top concentration;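 note: 0% = DMSO basal and 100% = 10 µM staurosporine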
From the text: NIH Chemical Genomics Center [NCGC]
NIH Molecular Libraries Screening Centers Network [MLSCN]
National Institutes of Environmental Health Sciences [NIEHS]
National Toxicology Program [NTP]
We have developed a 1536-well cell-based assay for quantitative high throughput screening (qHTS) against a number of cell lines to determine in vitro caspase 3/7 activity of small molecules. This particular assay uses the SK-N-SH cell line which is derived from human neuroblastoma.
NCGC Assay Protocol Summary:
The Caspase-Glo 3/7 assay (Promega) is a homogeneous method to measure caspase-3 and caspase-7 activities in cultured cells. The quantitation of caspase 3/7 activity is based on the cleavage of a peptide-aminoluciferin substrate. After caspase cleaves the substrate the free aminoluciferin is liberated and serves as the substrate of luciferase, which generates the light. The luminescent signal is proportional to amount of caspase 3/7 activity present.
Using the Caspase-Glo 3/7 assay, the amount of caspase 3/7 activity was measured in the SK-N-SH cell line with complete culture medium following compound treatment for 16 hours. The assay was performed in opaque white 1536-well plates. In the screen, tamoxifen and staurosporine were used as positive controls. Library compounds were measured for their ability to cause the activation of caspase 3/7 in the cell line, as reflected by an increase in luminescence signal, in a concentration-dependent manner. Data were normalized to the controls for basal activity (DMSO only) and 100% stimulation (10 uM staurosporine). AC50 values were determined from concentration-response data modeled with the standard Hill equation.
qHTS protocol for caspase 3/7 assay in SK-N-SH cells
[Step] [Parameter] [Value] [Description]
1. Reagent; 5 uL; 1500 SK-N-SH cells/well
2. Time; 5 hr; 37 °C incubation
4. Controls; 23 nL; Tamoxifen 0.23 uM to 100 uM & staurosporine 1.4 pM to 100 uM
5. Time; 16 hr; 37 °C incubation
6. Reagent; 5 uL; Caspase-Glo 3/7 reagent
7. Time; 1 hr; Room Temperature
8. Detection; Luminescence; Viewlux plate reader
Keywords: caspase 3/7, apoptosis, SK-N-SH cell line, luminescence, NTPHTS, NTPHTS_NCGC, NIEHS, EPA, DSSTox, MLSMR, MLSCN, NIH Roadmap, qHTS, NCGC

| SMILES | caspase-3 activation |
| --- | --- |
| O=C(O)c1ccc(Cl)c(Cl)c1 | -1.03% (inactive) |
| NS(=O)(=O)O | 0.0389% (inactive) |
| Cc1ccc(C#N)cc1 | -0.0917% (inactive) |
| NC(=S)NNC(N)=S | -0.499% (inactive) |
| COC(=O)c1ccccc1 | 1.36% (inactive) |
| ICCc1ccccc1 | -1.36% (inactive) |
| O=C1C=CCCC1 | -0.168% (inactive) |
| CC(C)Cc1nccs1 | 2.16% (inactive) |
| Nc1cccc([N+](=O)[O-])c1 | -0.834% (inactive) |
| NC(=O)c1ccccc1[N+](=O)[O-] | 1.04% (inactive) |
| CN(C)CCCNCCCN | 0.314% (inactive) |
| CCCC(Cl)CCCC(Cl)CCC(Cl)CCC(Cl)CCC(Cl)CCCC(Cl)CCC (stereo not given) | 0.324% (inactive) |
| Fc1ccccc1 | -0.338% (inactive) |
| C=CCn1c(=O)n(CC=C)c(=O)n(CC=C)c1=O | -0.401% (inactive) |
| CC(=C/C=C/C(C)=C/C=C/C=C(C)/C=C/C=C(C)/C=C/C(=O)O)/C=C/C(=O)O | -0.802% (inactive) |
| CCNc1cc(O)ccc1C | -1.61% (inactive) |
| CSc1ccc(C=O)cc1 | 1.91% (inactive) |
| O=[N+]([O-])c1ccc(NCCO)c(OCCO)c1 | -1.89% (inactive) |
| OC/C(Br)=C(\Br)CO | -2.71% (inactive) |
| Cc1ccc(C(C)(C)C)cc1 | 0.774% (inactive) |

| SMILES | caspase-3 activation |
| --- | --- |
| O=C(O)c1ccc(C(=O)O)cc1 | 0.852% (inactive) |
| CCC(=O)/C=C/C1C(C)=CCCC1(C)C (stereo not given) | -0.885% (inactive) |
| C=C(C)C(=O)OC | 0.386% (inactive) |
| C=CCCCC | -0.877% (inactive) |
| CC(=O)c1ccccn1 | -0.651% (inactive) |
| Cc1ccc2cccnc2c1 | -0.883% (inactive) |
| CCCCC=O | -1.34% (inactive) |
| C1CCOC1 | 0.895% (inactive) |
| O=C(O)CNC(=O)c1ccc(CO)o1 | -0.599% (inactive) |
| CC(O)COC(C)(C)C (stereo not given) | 0.748% (inactive) |
| O=C(O)c1cccc([N+](=O)[O-])c1 | -1.29% (inactive) |
| Nc1cc(S(=O)(=O)O)ccc1O | -0.415% (inactive) |
| C=C(C)C(=O)OCC(C)C | -0.995% (inactive) |
| c1ccc(Oc2ccccc2)cc1 | 1.48% (inactive) |
| CC1CCC2CC1C2(C)C (stereo not given) | -0.908% (inactive) |
| COC(=O)CCC(=O)OC | 0.966% (inactive) |
| OCCO | -0.455% (inactive) |
| CC(C)c1ccccc1 | -1.5% (inactive) |
| Cc1ccc(C)c(N)c1 | 0.736% (inactive) |
| Cc1c(N)cccc1[N+](=O)[O-] | -0.534% (inactive) |
